FMDV antiviral: foot and mouth disease virus antiviral activity. FMDV antiviral cell-based qHTS. Potency, µM (series often up to 57.9 µM), for the others: top-dose activity change, negative = inhibition, actives largely listed as inhibitors. hit rate 1.2% among 410,000. AID 1159524; calls by dose curve; tested in HEK293T cells; also: read-out not given here; potency is read from the fitted curve at half-maximal effect; % is scaled to controls: 0 for no effect and ±100 for the full control effect; nearly all actives have a fitted effect of over 45% in size
LASV entry inh: inhibitors of Lassa virus binding or cell entry | Lassa virus pseudotype entry inhibition, cell reporter | Potency, µM (doses to about 37.9 µM), for the others: at the highest dose activity change, negative = inhibition, actives largely listed as inhibitors | hit rate 1.2% among 300,000; calls by dose curve; tested in HEK293 cells; also: potency is read from the fitted curve at half-maximal effect; % is scaled to controls: 0 for no effect and ±100 for the full control effect; nearly all actives have a fitted effect of over 50% in size
MARV entry inh: Marburg virus entry inhibition; hit rate 1.8% among 300,000; AID 540276; Potency, µM (highest dose often 37.8 µM), for inactives: top-dose activity change, negative = inhibition, usual class: inhibitors; Marburg virus pseudotyped entry inhibition, cell reporter; calls by dose curve; tested in HEK293 cells; also: potency is read from the fitted curve at half-maximal effect; % is scaled to controls: 0 for no effect and ±100 for the full control effect
HCMV inh: human cytomegalovirus inhibition. HFF cells, HCMV-luciferase reporter, 72 h; stronger effect = lower value. activity change, negative = inhibition, % at 57.5 µM. hit rate 4.5% among 410,000. AID 1259415; in the data active = activity change below about -60%; inconclusive = no clear call, values can overlap the other calls; inactive = above about -39%; also: % is scaled to controls: 0 for no effect and ±100 for the full control effect
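Luciferase read-out from HCMV-luciferase-infected HFFs (MOI 1 PFU/cell) 72 h post infection at 37C; compounds added after 16 h cell attachment; activity normalized between buffer-only basal and Salinomycin (10uM) inhibitor controls.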
HCV inhibitor: HCV inhibition; Huh7.5.1 HCVcc-Cre infection, luciferase reporter, 44 h; Potency, µM (top dose mostly 41.8 µM), for the others: at the highest dose activity change, negative = inhibition, actives largely listed as inhibitors; hit rate 3.4% among 340,000; AID 651820; active = well fitted inhibition curve with a large enough effect; inconclusive = small, poorly fitted or top-dose-only effect, or another doubt; inactive = no such curve, though single readings can be large or run the other way; also: potency is read from the fitted curve at half-maximal effect; % is scaled to controls: 0 for no effect and ±100 for the full control effect
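Infectious HCVcc-Cre (~0.5 moi) was added to cells just after compound, with cells seeded 4 h earlier at 1,000 per well. Luciferase activity after 44 h culture reported infection; substrate was incubated 15 min at room temperature before reading.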
SARS PLpro yeast: SARS-CoV PLP inhibition in yeast. S. cerevisiae expressing SARS-CoV PLpro, growth rescue. Potency, µM (series often up to 32.9 µM), for the others: top-dose activity, positive = growth rescue, most hits filed as activators. hit rate 0.19% among 330,000; calls by dose curve; also: potency is read from the fitted curve at half-maximal effect; 0% is about no effect; nearly all actives have a fitted effect of over 55% in size
Starred values were filed as active, the others as inactive; ? = inconclusive; / = no result given; ! = not confirmed by another sample; [ ] = dose if it differs, or a comment. Hits are enriched below; roughly 8% of the tested compounds scored in any of these assays.

SMILES	FMDV antiviral	LASV entry inh	MARV entry inh	HCMV inh	HCV inhibitor	SARS PLpro yeast
Cc1sc2ncnc(NCC(O)c3ccccc3)c2c1C (centres undefined)	-27%	?	?	-74*	11µM*	-2%
Cc1ccc(Nc2nc(NCC3CC3)nc3ccsc23)c(C)c1	?	/	/	-82*	/	/
O=C(/C=C/c1cccs1)c1ccc(NC(=O)c2cccc(Br)c2)cc1	1%	0%	-7%	39	6.3µM*	-1%
COc1ccc(CC(=O)NCCc2sc(-c3cccc(F)c3)nc2C)cc1	-27%	-22%[46.1 µM]	/	-3	/	/
CCn1c(CNC(=O)c2cc(OC)c(OC)c(OC)c2)cc2ccccc21	-27%	?	?	-61*	?	-5%
Cc1ccc(NC(=O)c2c(C)oc3ccc(O)c(CN(C)Cc4ccccc4)c23)c(C)c1	-23%	?	?	-67*	/	/
CC(C)CNc1nnnc2c1sc1nc(N3CCOCC3)c3c(c12)CC(C)(C)SC3	?	14µM*	?	?	10µM*	-8%
CN1CCN(c2ccc(NC(=O)N3CCc4ccccc43)cc2)CC1	18µM*	-31%[46.1 µM]	?	-78*	8%	1%
COc1cccc(OC)c1OCCCCN1CCC(Cc2ccccc2)CC1	-28%	?	?	-3	11µM*	-1%
Cc1ccc(C)n1-c1nnc(N2CCCC(C(=O)Nc3ccccc3Br)C2)s1 (centres undefined)	0%	-5%[46.1 µM]	-6%[46.1 µM]	19	/	/
Cc1cc(Cl)cc(C)c1OCCCCCn1ccnc1	?	/	/	-23	?	-2%
COc1cccc(-c2cc3c(c(OC)c2)OCCN(S(=O)(=O)c2ccccc2OC(F)(F)F)C3)n1	7%	/	/	/	/	/
CC1C(=O)N(Cc2ccc([N+](=O)[O-])cc2)c2ccccc2N1C(=O)c1c(F)cccc1F (centres undefined)	35µM*	?	?	?	?	-2%
CCN(CC)S(=O)(=O)c1ccc(N2CCOCC2)c(NC(=O)c2cccc3c(=O)c(C)c(-c4ccccc4)oc23)c1	?	/	/	-8	8.9µM*	/
Cc1nn(-c2cccc(Cl)c2)c2nc(C(F)(F)F)[nH]c(=O)c12	?	16%	10µM*	-17	15%	-21%
Cc1cccc(C)c1OCC(=O)Nc1cccc(S(=O)(=O)N2CCCC2)c1	-12%	?	?	-24	8.9µM*	1%
O=C(Nc1cc(Cl)ccc1N1CCOCC1)c1ccc(Br)o1	-5%	0%	-21%	/	5%	3%
Cc1cccc(-c2nnc(SCC(=O)c3ccc(O)cc3O)n2C)c1	10%	-20%	-26%[46.1 µM]	14	17%	-5%
COc1ccccc1CNC(=O)Cn1ncc2c(C)n(Cc3ccccc3Cl)c(C)c2c1=O	-24%	?	28%[46.1 µM]	-7	/	/
O=C(c1ccc2c(c1)CCO2)N1CC2ON=C(c3c(F)cccc3Cl)C2C1 (centres undefined)	/	/	/	14	/	/
O=C(Nc1ccc(Cl)c([N+](=O)[O-])c1)Nc1nc2ccccc2s1	/	/	/	/	/	1%
CCN1CCN(Cc2ccc(NC(=O)c3ccc(C)c(NC(=O)c4nccnc4N)c3)cc2C(F)(F)F)CC1	-3%	/	/	-73*	10µM*	1%
COc1cc(/C=C/C(=O)N2CCC=CC2=O)cc(OC)c1OC	?	/	/	-97*	32µM*	/
Cc1nc2c(OCc3ccc(C#N)cc3)cccn2c1N(C)C(=O)CCC1CCCC1	22µM*	/	/	-8	/	/
N#C/C(=C\c1ccc(Sc2nc3ccccc3[nH]2)o1)c1ccccc1	?	?	?	-96*	10µM*	-11%
SMILES	FMDV antiviral	LASV entry inh	MARV entry inh	HCMV inh	HCV inhibitor	SARS PLpro yeast
Cc1ccc(S(=O)(=O)NCc2ccc(C(=O)NCCc3cccc(C)c3)cc2)cc1	-14%	-2%[46.1 µM]	/	19	/	/
CC(=O)c1c(C)[nH]c(C(=O)COC(=O)c2ccc3c(=O)n4c(nc3c2)CCC4)c1C	4.5µM*	9%	-3%	4	-3%	5%
COc1ccc2c3c(n(C)c2c1)[C@@H](CO)N(C(=O)c1ccncc1)CC31CCN(C(C)=O)CC1	/	/	/	9	/	/
Cn1nc(-c2ccc(N3CCCCC3)c(NC(=O)c3ccco3)c2)c2ccccc2c1=O	0%	?	?	-29	7.1µM*!	2%
O=C(Nc1nc(-c2ccc(S(=O)(=O)N3CCCCCC3)cc2)cs1)c1ccccc1	11µM*	?	-25%	-73*	?	4%
CC1(C)CCC[C@@]2(C)C1CC[C@@](C)(O)[C@@H]2CC[C@@](C)(O)C1CO1 (some centres undefined)	-11%	/	/	/	/	/
CCC(C)(C)NC(=O)C(c1ccc(F)cc1)N(Cc1ccc(OC)cc1)C(=O)c1cnccn1 (centres undefined)	64%	-3%	1%[46.1 µM]	-66*	4%	1%
CCc1ccc(C(=O)NCc2ccc(Cl)cc2)cc1	50%	4%	?	97	2%	5%
COc1ccc(C(=O)OCc2cc(C)ccc2C)cc1S(=O)(=O)N1CCCC1	-17%	?	-22%	6	?	-10%
CCc1ccc(C(=O)Cc2cc3cccc(OC)c3oc2=O)cc1	71%	/	/	48	-9%	2%
O=C(CNC1CCCCCC1)Nc1ccccc1N1CCCCC1	-14%	?	?	-29	?	2%
CC(=O)[C@]1(O)CCC2C3CCC4=CC(=O)CC[C@@]4(C)C3CC[C@]21C (some centres undefined)	-13%	/	/	/	/	/
CC(=O)Nc1ccc2c(c1)OCO2	-2%	-11%[46.1 µM]	-19%[46.1 µM]	-11	11%	0%
O=C(Nc1ccc(N2CCOCC2)cc1)c1cccc(S(=O)(=O)N2CCCC2)c1	-29%	0%	0%	/	6.3µM*	4%
Cc1ccc(N=C2NC(=O)/C(=C/c3cn(C)c4ccccc34)S2)cc1C	0%	0.1µM*	?	?	13µM*	17%
Cc1csc(SCC(=O)c2c(N)n(CC(C)C)c(=O)n(C)c2=O)n1	?	-16%	-14%	-75*	16µM*	3%
CCC(C)(C)NC(=O)C(c1ccc(F)cc1)N(Cc1cccc(OC)c1)C(=O)c1cnccn1 (centres undefined)	9%	-3%[46.1 µM]	15%[46.1 µM]	-32	7%	0%
COc1cccc2c(=O)cc(C)n(CC(=O)Nc3cccc(C)c3)c12	?	-30%	-39%	?	8.9µM*	23%
OC[C@@H]1CN(Cc2cccnc2)C[C@H](n2cnc3c(N4CCCC4)ncnc32)O1	-5%	/	/	-9	/	/

Source: PubChem (National Center for Advancing Translational Sciences (NCATS))
